Bioassay records from PubChem BioAssay.
MITF TRPM1 inh: MITF TRPM1 promoter inhibition in SK-MEL-5 cells; SK-MEL-5 TRPM1 promoter luciferase, 24 h; inhibition, % at 12.5 µM; hit rate 0.83% among 330,000; AID 488899;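 active = mean inhibition across replicates of 60% or more, whatever share of single replicates reaches that level; inconclusive = some that reach 60%, reason not given; inactive = mean inhibition across replicates below 60%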
CF NFkB inh: blocks PAF-induced NF-kB reporter in cystic fibrosis cells | inhibition, % at 5 µM | AID 588850 | KKLEB NF-kB-GFP reporter, GFP fluorescence overnight | hit rate 0.86% among 360,000;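 active = at least 50% inhibition at 5 µM, scaled per plate between neutral and stimulator controls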;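 note: PAF is a Pseudomonas aeruginosa culture filtrate used as stimulus; plate controls were PAF-stimulated DMSO wells for no effect and unstimulated DMSO wells for full effect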
KKLEB tox: CF airway cell cytotoxicity counter-screen; activity change (cytotoxicity), % at 5 µM; hit rate 0.36% among 360,000; KKLEB CF airway cells viability, ATPlite luminescence, overnight; stronger effect = lower value; cells stimulated with P. aeruginosa culture filtrate;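 active = corrected activity change at or below -50% at 5 µM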
Peg3 prom inh: Peg3 promoter activity inhibition. HeLa PEG-Prom luciferase reporter, luminescence, overnight. inhibition, % at 20 µM. hit rate 1.7% among 360,000;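 active = inhibition of at least 50% at 20 µM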
HIF-2a block: blocks HIF-2a reporter activity; AID 624352; hit rate 0.72% among 360,000; 786-0 RCC cells HIF-2a reporter, luciferase luminescence, overnight; inhibition, % at 18.8 µM;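 active = inhibition of the luminescence signal of 40% or more relative to plate controls, in a single-dose primary screen at 18.75 µM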
CHOP inhibitor: CHOP inhibition in unfolded protein response; AID 2732; hit rate 3.8% among 220,000; CHO-K1 CHOP-promoter luciferase, tunicamycin-induced, 15-18 h; inhibition, % at 10 µM;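 active = compounds that reduced the stress-induced luciferase reporter signal by more than about 70% of percent inhibition, limit read from the data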;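 note: 0% = tunicamycin plus vehicle and 100% = wells without tunicamycin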
* marks the source's active call; other numbers are inactive results; ? = inconclusive; . = no result given. Only some compounds are listed: those with a hit (about 4.3% of all), similar ones and a draw of the others.

SMILES	MITF TRPM1 inh	CF NFkB inh	KKLEB tox	Peg3 prom inh	HIF-2a block	CHOP inhibitor
CC(c1ccccc1)N(CCC(c1ccccc1)C1CCOC(C)(C)C1)C(=O)c1ccco1 (stereo unspecified)	5.8	15.6	0.8	15.5	21.2	79.8*
COc1ccc(N2C(=O)CSC23C(=O)N2c4c(cccc43)C(C)=CC2(C)C)cc1 (stereo unspecified)	-3.5	16.0	-6.0	18.7	27.9	74.6*
O=C(NC1CCCC1)C(=O)N(Cc1cccnc1)C(C(=O)NCC1CCCO1)c1ccco1 (stereo unspecified)	.	-3.5	-3.3	5.2	4.5	-12.4
CCCc1cc(-c2[nH]ncc2-c2ccc(C(=O)OCC)o2)c(O)cc1O	22.1	37.0	10.3	39.7	-11.2	9.4
C/C=C/Cn1c(SCc2ccc(C)cc2)nc2c1c(=O)[nH]c(=O)n2C	-19.5	9.7	-3.4	5.1	1.8	94.2*
Cc1cccc(C)c1OCC(=O)N(Cc1ccc(Cl)cc1)C1CCS(=O)(=O)C1 (stereo unspecified)	3.8	-9.6	10.3	15.4	4.4	.
CC(C)Oc1ccc(C(CC(=O)O)NC(=O)Cc2ccccc2)cc1 (stereo unspecified)	-5.2	11.3	-5.9	10.7	11.3	.
Clc1ccc(/C=N/Nc2ncnc3ccccc23)cc1Cl	-31.9	-11.9	10.0	-273.5	-220.2	86.0*
CCn1c(=O)n(CC)c2cc(N3CCCC3)c(NC(=O)c3ccc(C)c([N+](=O)[O-])c3)cc21	1.9	-14.7	8.9	23.0	14.8	.
O=C(Nc1ccccc1-c1ccccc1)c1ccc(Cl)c([N+](=O)[O-])c1	9.9	-9.5	0.4	94.0*	25.1	-14.6
Cc1ccccc1CN1C(=O)/C(=C\c2ccc(C(=O)NCCN3CCOCC3)cc2)Sc2ccccc21	-2.6	13.3	6.8	56.6*	17.5	.
Cc1ccc(-c2nc3cnccn3c2Nc2c(C)cccc2C)o1	-0.8	10.1	-7.2	101.7*	5.9	-40.3
COc1ccc(-n2nc3c(N4CCC(C(=O)NCCc5ccccc5C)CC4)nnc(C)c3c2C)cc1	88.7*	-2.8	0.4	103.0*	0.1	.
CC(C)Oc1ccc(C(CCNCc2ccc(O)cc2)c2ccccc2)cc1 (stereo unspecified)	86.4*	0.6	-9.9	106.1*	6.4	.
Cc1ccc(NC2=C/C(=N/S(=O)(=O)c3cccs3)c3ccccc3C2=O)cc1C	-22.4	46.6	-13.8	-63.7	-40.0	-70.5
O=C(CSc1nnc(SCc2ccccc2)s1)N/N=C/C=C\c1ccco1	3.0	-9.4	3.2	-7.3	1.5	-2.7
COc1ccc(CN(C)C(=O)Cn2cc(C)c(=O)[nH]c2=O)cc1OC	-6.0	4.7	11.6	6.1	7.7	.
OC(c1ccc(F)cc1)c1nc(-c2cnc3ccccc3c2)cs1 (stereo unspecified)	.	-3.8	4.0	-331.2	-227.4	.
Clc1ccccc1-c1nnc2sc(-c3ccncc3)nn12	-13.1	26.6	-1.8	-12.7	-16.9	27.3
Cc1onc(-c2ccccc2)c1C(=O)OCC(=O)Nc1ccc2c(c1)OCO2	.	2.0	14.6	-1.6	16.4	9.7
C=CCc1cc(C=O)cc(OCC)c1OCc1ccc(Cl)cc1	1.3	-10.4	12.3	6.0	16.3	70.6*
Cc1cc(C)c(C)c(C(=O)C(=O)c2ccccc2)c1	-0.1	16.7	-14.6	-13.5	5.6	.
COc1ccc(N2C3=C(CC4=C2CC(C)(C)CC4=O)C(=O)CC(C)(C)C3)cc1	86.9*	-2.7	-0.5	-14.6	30.4	4.3
CSc1ccccc1NC(=O)CN(Cc1ccc(Cl)cc1)S(C)(=O)=O	-12.8	-25.7	10.1	15.3	0.2	76.8*
O=C(Nc1ccccc1N1CCCCC1)c1ccc(Cl)c([N+](=O)[O-])c1	17.5	-1.8	-0.4	101.2*	17.0	-28.7
SMILES	MITF TRPM1 inh	CF NFkB inh	KKLEB tox	Peg3 prom inh	HIF-2a block	CHOP inhibitor
O=C1Nc2cc(C(=O)NCCN3CCCCCC3)ccc2S/C1=C/c1ccccc1F	.	4.3	-9.1	99.2*	-10.7	.
CN(C(=O)c1cccc(NC(=O)Cc2ccc(NC(=O)C3CCCN(C(=O)CCc4ccccc4)C3)cc2)c1)C1CCC1 (stereo unspecified)	61.5*	-0.3	-0.6	2.4	6.7	.
CN(CC(=O)Nc1ccc(F)c(F)c1F)C1CCCCC1	-0.8	-15.5	-15.3	-5.8	-0.4	75.1*
O=C(NC(=S)Nc1nc(-c2cccc([N+](=O)[O-])c2)cs1)c1ccccc1Cl	-1.1	16.3	-23.5	-4.7	-3.3	95.9*
CCCn1nnnc1SCC(=O)c1ccc2c(c1)OCCO2	-21.9	5.4	-5.0	-97.4	-133.4	85.1*
COc1ccc(Nc2nc(S(=O)(=O)c3ccc(C)cc3)c(Cl)s2)cc1	1.9	13.3	-5.3	46.0	24.5	69.8
Cc1ccc(NCc2nnc(SCC(=O)N3CCCc4ccccc43)o2)c(C)c1	10.8	-6.8	2.8	7.2	-3.2	74.7*
CC1(C(=O)N/N=C/c2ccc([N+](=O)[O-])o2)CC1(Br)Br (stereo unspecified)	74.2*	2.5	-4.5	9.9	10.6	-15.8
CC1CC(C)(C)N2C(=O)C3(Nc4ccccc4S3)c3cccc1c32 (stereo unspecified)	15.3	15.8	-0.5	30.1	4.0	91.4*
COc1cc(C(C)=O)ccc1OCC(=O)Nc1ccc(S(=O)(=O)N2CCCCC2)cc1	.	12.8	5.7	2.9	9.7	.
O=C(NCCNS(=O)(=O)c1ccccc1Cl)c1cc(OCC(F)(F)F)ccc1OCC(F)(F)F	3.0	5.0	-9.3	27.8	-13.2	-3.1
O=C1OC(c2ccccc2)=N/C1=C\C=C\c1ccco1	7.6	11.7	19.8	6.0	13.1	60.2
Cc1cc(Cl)ccc1NC(=O)CN1CCN(C(=O)c2ccco2)CC1	3.9	9.4	5.4	-3.0	-7.0	.
Nc1[nH]c(C(=O)c2ccccc2)c(-c2ccc(C(F)(F)F)cc2)c1C(=O)NCc1ccc(Cl)cc1Cl	.	.	.	.	-4.1	.
Cc1cc(C)n(-c2ccc(C(=O)Nc3nc4ccccc4s3)cc2)n1	-54.7	-19.2	9.6	-337.9	-281.5	90.4*
C=CCn1c(-c2ccccc2)cc(SC)c(C#N)c1=O	-2.8	-5.1	-13.4	21.7	13.9	53.6
O=C(Cn1nnc(-c2ccccc2NC(=O)c2ccccc2)n1)Nc1ccc2c(c1)OCCO2	-10.7	20.4	-53.6*	-1.4	-0.8	15.3
COC(=O)[C@]12CCCCC=C1N(CCC1=CCCCC1)C(=O)[C@H](CC(=O)NCc1cccc3ccccc13)C2	.	.	.	.	9.0	.
Cc1nc2ccc(Cl)cc2c(-c2ccccc2)c1C(=O)N(C)C	-6.7	0.2	-7.5	20.6	11.2	.
Cc1cc(O)c2c(c1O)C(=O)[C@]13C(=C2O)C(=O)[C@@H]2[C@@H](O)[C@H]1[C@@H]1[C@H](O)[C@H]3C(=O)C3=C(O)c4c(O)cc(C)c(O)c4C(=O)[C@]312	?	53.0*	-19.4	30.3	-21.5	.
O=C(COC(=O)/C=C/c1ccc(Cl)cc1)NCCC1=CCCCC1	-4.8	-6.7	9.5	9.2	13.5	77.8*
COc1ccccc1-c1nnc2sc(-c3ccc(N(C)C)cc3)nn12	45.2	52.6*	-2.8	-51.1	-15.4	.
O=C(Nc1cccc([N+](=O)[O-])c1)c1ccc([N+](=O)[O-])o1	.	70.0*	-8.7	41.8	21.0	.
CCOC(=O)C1CCCN(C(=O)c2cc(C#N)cs2)CC1 (stereo unspecified)	.	-4.4	1.5	1.0	2.7	.
